Reference: PubChem BioAssay AID2283304 (EPA ToxCast)
Records with an inconclusive call do not appear. The source made the active and inactive calls. Rule for the calls: active = hit-call score of the fitted dose curve at least 0.9, where 1 is the maximum; inconclusive = response in the unintended direction; inactive = score below 0.9.

These compounds were tested against rat Galanin Receptor, Galr1 (gene 50577) (UniProt Q62805) (assay: NVS_GPCR_rGalanin: NovaScreen (NVS) G Protein-Coupled Receptor Assay for rat Galanin Receptor).
Method: NVS_GPCR_rGalanin is a biochemical, single-readout assay that uses extracted gene-proteins from Rat brain membranes in a tissue-based cell-free assay. Measurements were taken 2 hours after chemical dosing in a 96-well plate.NVS_GPCR_rGalanin is one of one assay component(s) measured or calculated from the NVS_GPCR_rGalanin assay. It is designed to make measurements of radioligand binding, a form of binding reporter, as detected with scintillation counting signals by Filter-based radiodetection technology.Data from the assay component NVS_GPCR_rGalanin was analyzed into 1 assay endpoint. This assay endpoint, NVS_GPCR_rGalanin, was analyzed in the positive analysis fitting direction relative to DMSO as the negative control and baseline of activity. Using a type of binding reporter, loss-of-signal activity can be used to understand changes in the binding as they relate to the gene Galr1. Furthermore, this assay endpoint can be referred to as a primary readout, because the performed assay has only produced 1 assay endpoint. To generalize the intended target to other relatable targets, this assay endpoint is annotated to the gpcr intended target family, where the subfamily is rhodopsin-like receptor.
Binding assays used specific radioligands (tritiated, iodinated) with non-radioactive competitive displacement ligands in agonist or antagonist protocols (as indicated) and various reference compounds and inhibitors to titrate specific binding to receptors and transporters. Most enzyme assays (CYPs, kinases, phosphatases, proteases, HDACs) used recombinant protein and specific substrates (fluorescence mostly, some colorimetric and radioactive) and inhibitors, followed by a biochemical separation of substrate and product. All assays for the biochemical HTS were initially run in duplicate at a single concentration (10 uM for CYP450 assays and 25 uM for all others). Assay-chemical combinations meeting a pre-defined threshold (e.g., 30% inhibition and other criteria defined below) were then run in singleton concentration-response format with maximum concentration of 20 uM for CYPs and 50 uM for all others. Each assay was run with positive and negative controls, and concurrent controls on every plate. The follow-up (secondary) screen tested active chemical-pairs in concentration series, as well as a few additional assays not tested in the primary screen, some selected negative inactives, and several cases re-run in the concentration series for confirmatory purposes.

Chain of rat Galanin Receptor, Galr1 (gene 50577) (Q62805 whole entry, looked up): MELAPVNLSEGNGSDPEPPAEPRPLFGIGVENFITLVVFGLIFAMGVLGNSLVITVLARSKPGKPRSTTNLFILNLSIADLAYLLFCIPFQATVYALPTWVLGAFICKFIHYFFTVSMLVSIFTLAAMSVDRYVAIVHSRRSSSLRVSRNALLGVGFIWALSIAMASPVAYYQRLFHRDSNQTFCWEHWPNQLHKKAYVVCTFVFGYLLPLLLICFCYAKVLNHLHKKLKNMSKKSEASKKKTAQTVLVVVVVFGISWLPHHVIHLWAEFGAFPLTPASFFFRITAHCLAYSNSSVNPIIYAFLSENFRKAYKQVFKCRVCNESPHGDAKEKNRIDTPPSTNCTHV

Row | Structure (SMILES) | outcome | AC50
1 | Cc1cc(O)ccc1Cl | inactive | –
2 | c1ccc2c(c1)-c1cccc3c1c-2cc1ccccc13 | inactive | –
3 | C=CCC1=C(C)C(OC(=O)C2C(C=C(C)C)C2(C)C)CC1=O (stereo unspecified) | inactive | –
4 | CCC[CH2][Sn]([Cl])([CH2]CCC)[CH2]CCC | – | 3.99 µM (active)
5 | CC(C)=CCCC(C)=CC=O | inactive | –
6 | CCCCCCCCCCC | inactive | –
7 | CCCCc1ccc2c(n1)[C@@H](c1ccc(OC)cc1C[C@H](C)C(=O)O)[C@H](C(=O)O)[C@H]2c1ccc2c(c1)OCO2 | inactive | –
8 | CCCCCCCCCCO | inactive | –
9 | CN(C)C(=O)Cl | inactive | –
10 | O=C(O)C1C(C(=O)O)C2(Cl)C(Cl)=C(Cl)C1(Cl)C2(Cl)Cl (stereo unspecified) | inactive | –
11 | Cc1cccc(C)c1O | inactive | –
12 | CCN1CCC2(CC1)COc1cc3c(cc12)N(C(=O)c1ccc(-c2ccc(-c4nnc(C)o4)cc2C)cc1)CC3 | inactive | –
13 | O=c1ccc2ccccc2o1 | inactive | –
14 | CC(C)NCC(O)c1ccc(O)c(O)c1 (stereo unspecified) | inactive | –
15 | COS(C)(=O)=O | inactive | –
16 | CC(C)(c1ccccc1)c1ccc(O)c(C(C)(C)c2ccccc2)c1 | inactive | –
